Out of some 220,000 compounds screened, about 530 (0.24%) were called active. Cut-off read from the data, not from the text of the source: active = inhibition above about 13%; inconclusive = no clear call, values can overlap the other calls; inactive = below that. Shown is part of a subset that was picked to be rich in actives. Results with a measured potency or affinity are listed apart.

Bifunctional protein GlmU (Mycobacterium tuberculosis (strain ATCC 25618 / H37Rv)), sequence (P9WMN3 whole entry, looked up): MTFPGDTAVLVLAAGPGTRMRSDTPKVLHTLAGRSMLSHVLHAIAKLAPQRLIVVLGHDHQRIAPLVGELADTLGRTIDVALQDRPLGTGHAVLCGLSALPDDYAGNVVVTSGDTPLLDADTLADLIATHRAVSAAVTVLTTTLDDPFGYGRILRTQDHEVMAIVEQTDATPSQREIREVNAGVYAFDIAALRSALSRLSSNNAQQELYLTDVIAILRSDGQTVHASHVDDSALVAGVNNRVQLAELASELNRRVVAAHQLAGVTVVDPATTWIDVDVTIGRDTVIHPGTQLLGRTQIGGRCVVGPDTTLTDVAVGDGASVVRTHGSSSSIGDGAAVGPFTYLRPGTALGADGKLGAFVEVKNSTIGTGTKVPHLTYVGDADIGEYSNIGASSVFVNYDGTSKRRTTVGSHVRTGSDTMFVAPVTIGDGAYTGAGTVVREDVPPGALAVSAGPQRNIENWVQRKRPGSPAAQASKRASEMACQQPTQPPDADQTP

This test concerns the target Bifunctional protein GlmU (Mycobacterium tuberculosis (strain ATCC 25618 / H37Rv)) (UniProt P9WMN3). Put plainly: inhibition of mycobacterial GlmU enzyme – biochemical, glucosamine-1-phosphate acetyltransferase (AID 1376).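 Note: 0% = complete reaction with vehicle and 100% = reaction without substrate.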 Particulars: M. tuberculosis GlmU acetyltransferase enzyme assay; active compounds read high;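 tested at 30 µM in the primary screen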.
In the case of `O=C(/C=C/c1ccco1)NC(=S)Nc1cccc(-c2nc3ccccc3s2)c1`, the inhibition – broadly, the drop in the measured response relative to a control, in per cent – was -0.02% (inactive).
With `Cn1c(=O)c2c(nc(SCC(=O)c3ccccc3F)n2C)n(C)c1=O` the figure was 2.09% (inactive); with `CSc1nnc([C@@H]2CCCN2C(=O)OC(C)(C)C)o1`, 6.66% (inactive); with `Cc1ccc2nc(-c3ccc(NC(=O)CSCC(=O)O)cc3)sc2c1`, 4.5% (inactive).
Turning to `Cc1ccc(C)c(Cn2nnc3c(=O)[nH]c(C(=O)NCC4CCCO4)nc32)c1` (stereo unspecified), the inhibition was 0.99% (inactive).
`Cc1c(Cl)c([N+](=O)[O-])nn1CCCC(=O)Nc1c(Cl)cccc1Cl`: the inhibition is 13.8% (active).
The value for `Cc1ccc(NC(=O)CN2C(=O)N/C(=C/c3ccc(N4CCOCC4)cc3)C2=O)cc1` was -5.18% (inactive); that for `Cc1cccc(Oc2ccc(NC(=O)c3ccccc3C(=O)O)cc2)c1` was 1.43% (inactive).
The value for `Cc1ccc2c(c1)C1C=CCC1C(C(=O)NCCCN1CCOCC1)N2` (stereo unspecified) was 3.8% (inactive); that for `O=C1N=c2ccccc2=C1c1sc(=S)n(NC(=O)c2cccc(O)c2)c1O` was -0.24% (inactive).
With `COc1cc(-c2ccc(Nc3ccccc3C(=O)O)c(OC)c2)ccc1Nc1ccccc1C(=O)O` the figure was 27.4% (active); with `CCOC(=O)C1=C(C)N=C2SC(C)C(=O)N2C1c1ccc(OC(C)=O)c(OC)c1` (stereo unspecified), 5.74% (inactive).
As to `COc1cc(/C=N/NC(=O)c2cccc([N+](=O)[O-])c2)ccc1OCc1ccccc1`, the inhibition was 1.61% (inactive).
Regarding `CN(C)S(=O)(=O)c1ccc(C(=O)NCc2ccco2)cc1`, the inhibition was 7.54% (inactive).
The value for `COc1cc(/C=c2\sc3n(c2=O)C(c2ccccc2)C(c2ccccc2)=NN=3)ccc1O` (stereo unspecified) was -0.15% (inactive); that for `CCCNCc1cc(Br)ccc1OCC(=O)NCCc1ccccc1` was 0.38% (inactive); that for `O=C1N=c2ccccc2=C1c1sc(Nc2ccc(O)cc2)nc1O` was 6.45% (inactive).
With `CC1CCCCN1CCNC(=O)CN1C(=O)COc2ccccc21` (stereo unspecified), the inhibition was -1.43% (inactive).
With `CCCn1c(SCC(=O)Nc2ccc(OCC)cc2)nnc1C(C)C` the figure was 2.8% (inactive); with `O=C1NC(CCc2ccccc2)C(=O)N1Cc1ccccc1Cl` (stereo unspecified), -2.29% (inactive).
The value for `Cc1ccc(-n2cccc2/C=C2/NC(=O)N(CC(=O)Nc3cccc(C)c3)C2=O)cc1` was 10.8% (inactive); that for `COc1ccc(/C=N/c2c(-c3ccc(OC)cc3)nc3n2CCS3)cc1` was -0.71% (inactive).
The value for `CCCC(=O)Nc1c(C)nn(C(=O)CCC)c1C` was 9.51% (inactive); that for `COc1ccc(OCCCC(=O)NCCc2nc3ccccc3[nH]2)cc1` was 5.71% (inactive); that for `O=C1CC(N(O)c2ccccc2)C(=O)N1Cc1ccccc1` (stereo unspecified) was 8.24% (inactive).
Consider `O=C(CN1CCN(Cc2ccccc2Cl)CC1)N/N=C/c1ccco1`, for which the inhibition was 2.34% (inactive).
The value for `CCOc1ccc(Cc2n[nH]c(=S)n2N)cc1` was 1.55% (inactive).
With `O=C1C=C(N2CCOCC2)C2(CCCCC2)O1` the figure was -4.46% (inactive); with `Clc1ccc(CSc2nnc(Cn3cnc4ccccc43)o2)cc1`, 15% (active); with `CCCCOc1ccc(C(=O)N2CCC(C)CC2)cc1`, -0.91% (inactive).
With `CC1(C)NC(=O)N(CCOCCOc2c(Cl)cc(Cl)cc2Cl)C1=O` the figure was 2.47% (inactive).
`O=[N+]([O-])c1cccc(/C=N/Nc2ccccn2)c1`: the inhibition is 0.69% (inactive).
On to `COc1ccc(OCC(=O)c2c(O)c3ccccc3oc2=O)cc1`, for which the inhibition is 13.8% (active).
With `CNc1cc(Cl)c2nonc2c1[N+](=O)[O-]` the figure was 11.9% (inactive).
Turning to `O=C(Cn1ccc([N+](=O)[O-])n1)N1CCCCC1`, the inhibition was 1.12% (inactive).
The value for `O=C(OCC(=O)N1CCN(C(=O)c2ccco2)CC1)c1cn(-c2ccccc2)nc1-c1ccccc1` was 9.88% (inactive); that for `CCOc1cc2c(cc1C=O)OC(C)C2` (stereo unspecified) was -3.18% (inactive).
With `COC(=O)c1cc(Cl)nc2ccccc12` the figure was 5.71% (inactive); with `COc1ccccc1Cn1c(=S)[nH]c2cc(C(=O)NCc3cccnc3)ccc2c1=O`, -2.96% (inactive).
With `COc1ccc2nc3sc(C(=O)NCCN4CCc5ccccc5C4)cc3cc2c1` the figure was 15% (active); with `CNc1ccc(Br)cc(C(=O)/C=C/c2cccc(OC)c2OC)c1=O`, 0.88% (inactive).
In the case of `CN1CCN(CC(=O)Nc2sc3c(c2C#N)CCC(C(C)(C)C)C3)CC1` (stereo unspecified), the inhibition is 2.19% (inactive).
As for `CC(=O)Nc1ccc2nc3ccccc3nc2c1`, the inhibition is 3.15% (inactive).
With `CNS(=O)(=O)c1cccc(C(=O)OCC(=O)Nc2ccc(N3CCCCC3)cc2)c1` the figure was -3.94% (inactive); with `CCc1ccc(CN(C)CCc2ccccn2)cc1`, 1.82% (inactive).
The value for `CCOC(=O)C1Nc2ccc(C)cc2C2C=CCC12` (stereo unspecified) was -1.77% (inactive); that for `N/N=C1\CCCc2c1[nH]c1ccc([N+](=O)[O-])cc21` was 0.8% (inactive).
With `Cc1cc(/C=C2\SC(=S)NC2=O)c(C)n1C` the figure was 5.92% (inactive); with `CCn1cc(/C=C2/SC(=S)NC2=O)c(C)n1`, 13.2% (active).
Turning to `CN1CCSc2ccc(C(=O)Nc3cc(F)ccc3F)cc21`, the inhibition is -5.68% (inactive).
The value for `CCn1c2ccccc2c2cc(/C=N/n3cn[nH]c3=S)ccc21` was 13% (active); that for `O=C1NC(=S)N(Cc2ccco2)C(=O)/C1=C\c1cccs1` was 96% (active); that for `CC1CC(C)CN(C(=O)Cn2c(=O)n(CCCCC(=O)NCc3ccco3)c(=O)c3ccccc32)C1` (stereo unspecified) was 4.18% (inactive).
The value for `Cc1[nH]oc(=O)c1N=Nc1c(Cl)cccc1Cl` was 1.64% (inactive); that for `Cc1cccc(-n2c(-c3ccoc3C)n[nH]c2=S)c1` was 11.9% (inactive).
With `O=C(NCC(c1cccnc1)N1CCN(c2ccccc2F)CC1)OCc1ccccc1` (stereo unspecified) the figure was -3.82% (inactive); with `O=C(Nc1ccccc1N1CCOCC1)c1ccc(Cl)c(S(=O)(=O)NCc2ccco2)c1`, 0.84% (inactive).
On to `O=C(O)c1c2c(nc3ccccc13)/C(=C/c1ccc(O)cc1)CCC2`, for which the inhibition is -1.41% (inactive).
With `O=C(O)c1cc([N+](=O)[O-])ccc1C(=O)Nc1ccccc1` the figure was 0.35% (inactive).
With `Cc1cc(/C=C2\C(=O)NC(=O)N(c3ccc(F)cc3)C2=O)c(C)n1-c1cccc(C(=O)O)c1` the figure was 2.99% (inactive); with `CCc1c(O)nc(SCC(=O)NCc2ccco2)[nH]c1=O`, -0.2% (inactive).
